# Values joined by “and” are separate entries in the source; they are usually repeats but may differ in a detail not shown here. Equal values may be shown once. Records with an inconclusive call do not appear. For part of these data: Potency and affinity values are given separately. Active and inactive are the calls of the source.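 The calls were made as follows, unless noted: active = at least 20% inhibition of 6-phosphogluconate dehydrogenase activity; inactive = the rest.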
# What was measured:
# [1] = molecular target: 6-phosphogluconate dehydrogenase, decarboxylating (Homo sapiens) (UniProt P52209); experiment: inhibition of human phosphogluconate dehydrogenase – biochemical, recombinant enzyme, NADPH absorbance, primary screen (AID 1159550); settings: recombinant 6PGD, NADPH absorbance 341 nm; at 10 µM; stronger effect = higher value
# [2] = EMT-state selective cytotoxicity in co-culture – imaging, PC-3E GFP, TEM4-18 mCherry, primary screen (AID 1345086;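 active = compounds killing one labelled cell type while sparing the other, by normalised counts and ratio limits, not self-fluorescent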;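 as to all read-outs here: cells exposed to compound for 72 h before imaging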;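 as to red/green cell ratio (normalised): normalised mesenchymal count divided by normalised epithelial count so high means epithelial killing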); settings: PC-3E GFP / TEM4-18 mCherry co-culture, imaging cell counts, at 1 µM; for red/green cell ratio (normalised): actives lie on both sides
# [3] = test system: Aerobactin synthetase IucA (Klebsiella pneumoniae hvKP1); experiment: IucA enzyme inhibition, primary screen, biochemical, Spectrum library (AID 1346200; call rule not given here;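 also: 100% = wells without compound and 0% = wells lacking enzyme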); settings: malachite green pyrophosphate, A620, at 8 µM, stronger effect = lower value
# [4] = molecular target: Mitogen-activated protein kinase 7 (Homo sapiens) (UniProt Q13164); experiment: Gal4-ERK5 driven luciferase induction – cell-based, HTS, primary screen (AID 1508626;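 active = luciferase signal above three times the same-plate solvent-only control wells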;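 also: luciferase driven by Gal4-ERK5 fusion binding five Gal4 sites before minimal TATA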); settings: HeLa Gal4-ERK5 transactivation, 18 h, at 5 µM, stronger effect = higher value
# [5] = molecular target: ATP-dependent translocase ABCB1 (Homo sapiens) (UniProt P08183); experiment: P-glycoprotein substrate transport blockade – cell-based (AID 377; in the data active = fluorescence slope change above about 50%); settings: MDR1-expressing cells, fluorescent substrate accumulation slope; stronger effect = higher value; concentration not given here
# [6] = compounds altering viability of human ES cells (AID 493140; call rule not given here;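 also: cells exposed to compounds for four days before counting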); settings: human embryonic stem cell survival screen; stronger effect = higher value
# [7] = P. berghei load reduction in hepatocytes – cell-based, HepG2, luciferase luminescence, HepG2 viability, primary screen (AID 624349; in the data active = parasite load remaining mostly below about 12%, no sharp cut-off; inactive = mostly above about 10%;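 also: 100% = mean of DMSO negative control wells on the same plate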); settings: P. berghei liver stage in HepG2, luciferase luminescence, concentration not given here; parasite load remaining: stronger effect = lower value; viability: measured here: HepG2 viability without parasites
# [8] = viability loss with induced miR-34 in A549 – imaging, A549 dox-inducible miR-34, nuclei and caspase counts, primary screen (AID 1347080;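 active = compounds whose cell count with miR-34 switched on is under 0.7 times the count with it off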); settings: A549 miR-34 inducible, Hoechst nuclei count, 48 h
# [9] = molecular target: NAD(+) hydrolase SARM1 (Homo sapiens) (UniProt Q6SZW1); experiment: blocking NAD cleavage by SARM1 SAM-TIR – cell lysate, NAD-Glo luminescence (AID 1508614;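 active = compound whose remaining NAD level is above about 45 nM, limit read from the data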;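 also: higher remaining NAD means stronger inhibition of SARM1 NADase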); settings: SAM-TIR HEK293T lysate NADase, at 1 µM, stronger effect = higher value
# [10] = blockers of polyQ-driven CASP3 activation – cell-based (AID 1583); settings: polyglutamine-induced caspase-3 activation, cell assay; stronger effect = higher value;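 tested at 10 µM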
# [11] = yeast 75Q aggregation reduction – 75Q-TubU reporter (AID 1593); settings: Yeast 75Q polyglutamine aggregation reporter
# [12] = restoration of touch response, mutant HTT neurons – whole organism, C. elegans mechanosensory neurons, N-terminal huntingtin (AID 1599); settings: C. elegans polyQ-huntingtin mechanosensory neurons, stronger effect = higher value
# [13] = blockers of cytochrome c efflux from mitochondria – biochemical, purified mitochondria (AID 1603); settings: stronger effect = lower value;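 also: mouse liver mitochondria challenged with calcium chloride; signal normalized to the plate average as 100%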
# [14] = polyglutamine aggregate formation blockers (AID 1604); settings: polyglutamine-induced protein aggregation inhibition assay; stronger effect = higher value; tested at 2.5 µM
# [15] = glutamate transport activators, MN-1 cells, MN-1 cell line (AID 1612); settings: MN-1 motor neuron cells, stronger effect = higher value;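 also: tested at 1 µM final; 0% = mean of DMSO vehicle wells on each plate; positive means more glutamate uptake than control and negative means less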
# [16] = GFP-Q80 aggregate reduction, neuronal-like cells, cell-based, NGF-treated PC12, GFPQ80 (AID 1614); settings: PC12 NGF-treated GFP-polyQ80 inclusion reduction;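 also: lower means fewer inclusions and 0 means no inclusions at all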
# [17] = 75Q-TubH aggregate inhibition, S. cerevisiae, yeast (AID 1616); settings: S. cerevisiae 75Q-TubH polyglutamine aggregation suppression; stronger effect = higher value
# [18] = measured here: epithelial PC-3E GFP cell survival
# [19] = measured here: mesenchymal TEM4-18 mCherry cell survival
# [20] = counts scaled to control wells, 1 = unselective
# [21] = measured here: relative caspase fold change +Dox/-Dox
# [22] = measured here: total cells with miR-34 induction, stronger effect = lower value
# [23] = measured here: total cells without miR-34 induction
# Sequence of 6-phosphogluconate dehydrogenase, decarboxylating (Homo sapiens) (P52209 whole entry, looked up): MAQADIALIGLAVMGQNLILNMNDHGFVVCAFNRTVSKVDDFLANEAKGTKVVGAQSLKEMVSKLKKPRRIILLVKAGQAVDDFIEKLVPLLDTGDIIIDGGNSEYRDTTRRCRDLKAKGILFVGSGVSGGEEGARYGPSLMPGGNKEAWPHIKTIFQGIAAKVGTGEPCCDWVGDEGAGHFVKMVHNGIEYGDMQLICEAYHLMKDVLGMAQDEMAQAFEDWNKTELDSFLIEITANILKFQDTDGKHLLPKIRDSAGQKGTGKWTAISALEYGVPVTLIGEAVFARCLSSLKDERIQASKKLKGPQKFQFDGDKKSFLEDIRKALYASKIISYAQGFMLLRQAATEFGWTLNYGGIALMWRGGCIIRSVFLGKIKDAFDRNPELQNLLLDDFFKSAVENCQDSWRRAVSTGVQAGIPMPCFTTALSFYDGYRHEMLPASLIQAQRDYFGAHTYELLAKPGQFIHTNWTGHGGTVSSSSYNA
# Sequence of Mitogen-activated protein kinase 7 (Homo sapiens) (Q13164 whole entry, looked up, the tested form may be a part): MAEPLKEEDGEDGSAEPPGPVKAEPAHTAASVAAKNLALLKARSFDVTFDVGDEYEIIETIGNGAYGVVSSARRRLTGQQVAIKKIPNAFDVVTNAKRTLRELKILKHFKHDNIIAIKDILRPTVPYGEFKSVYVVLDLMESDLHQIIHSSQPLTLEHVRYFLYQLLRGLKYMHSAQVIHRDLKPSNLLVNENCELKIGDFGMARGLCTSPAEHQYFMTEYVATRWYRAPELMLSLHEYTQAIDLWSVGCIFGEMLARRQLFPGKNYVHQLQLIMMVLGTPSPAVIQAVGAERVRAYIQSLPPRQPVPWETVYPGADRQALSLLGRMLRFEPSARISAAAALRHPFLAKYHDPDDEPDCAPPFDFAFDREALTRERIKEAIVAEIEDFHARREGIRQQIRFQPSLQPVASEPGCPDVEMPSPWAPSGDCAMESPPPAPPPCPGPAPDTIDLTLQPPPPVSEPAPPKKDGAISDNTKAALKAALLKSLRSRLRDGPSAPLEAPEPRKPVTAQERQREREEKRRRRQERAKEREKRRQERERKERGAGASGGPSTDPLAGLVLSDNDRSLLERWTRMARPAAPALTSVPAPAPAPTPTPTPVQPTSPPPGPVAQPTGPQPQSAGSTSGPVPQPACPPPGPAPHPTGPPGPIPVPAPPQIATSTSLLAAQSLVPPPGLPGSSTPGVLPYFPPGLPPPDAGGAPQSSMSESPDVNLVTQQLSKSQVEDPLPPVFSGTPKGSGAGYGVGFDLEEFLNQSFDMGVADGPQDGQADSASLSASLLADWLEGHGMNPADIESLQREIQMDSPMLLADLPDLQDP
# Sequence of ATP-dependent translocase ABCB1 (Homo sapiens) (P08183 whole entry, looked up): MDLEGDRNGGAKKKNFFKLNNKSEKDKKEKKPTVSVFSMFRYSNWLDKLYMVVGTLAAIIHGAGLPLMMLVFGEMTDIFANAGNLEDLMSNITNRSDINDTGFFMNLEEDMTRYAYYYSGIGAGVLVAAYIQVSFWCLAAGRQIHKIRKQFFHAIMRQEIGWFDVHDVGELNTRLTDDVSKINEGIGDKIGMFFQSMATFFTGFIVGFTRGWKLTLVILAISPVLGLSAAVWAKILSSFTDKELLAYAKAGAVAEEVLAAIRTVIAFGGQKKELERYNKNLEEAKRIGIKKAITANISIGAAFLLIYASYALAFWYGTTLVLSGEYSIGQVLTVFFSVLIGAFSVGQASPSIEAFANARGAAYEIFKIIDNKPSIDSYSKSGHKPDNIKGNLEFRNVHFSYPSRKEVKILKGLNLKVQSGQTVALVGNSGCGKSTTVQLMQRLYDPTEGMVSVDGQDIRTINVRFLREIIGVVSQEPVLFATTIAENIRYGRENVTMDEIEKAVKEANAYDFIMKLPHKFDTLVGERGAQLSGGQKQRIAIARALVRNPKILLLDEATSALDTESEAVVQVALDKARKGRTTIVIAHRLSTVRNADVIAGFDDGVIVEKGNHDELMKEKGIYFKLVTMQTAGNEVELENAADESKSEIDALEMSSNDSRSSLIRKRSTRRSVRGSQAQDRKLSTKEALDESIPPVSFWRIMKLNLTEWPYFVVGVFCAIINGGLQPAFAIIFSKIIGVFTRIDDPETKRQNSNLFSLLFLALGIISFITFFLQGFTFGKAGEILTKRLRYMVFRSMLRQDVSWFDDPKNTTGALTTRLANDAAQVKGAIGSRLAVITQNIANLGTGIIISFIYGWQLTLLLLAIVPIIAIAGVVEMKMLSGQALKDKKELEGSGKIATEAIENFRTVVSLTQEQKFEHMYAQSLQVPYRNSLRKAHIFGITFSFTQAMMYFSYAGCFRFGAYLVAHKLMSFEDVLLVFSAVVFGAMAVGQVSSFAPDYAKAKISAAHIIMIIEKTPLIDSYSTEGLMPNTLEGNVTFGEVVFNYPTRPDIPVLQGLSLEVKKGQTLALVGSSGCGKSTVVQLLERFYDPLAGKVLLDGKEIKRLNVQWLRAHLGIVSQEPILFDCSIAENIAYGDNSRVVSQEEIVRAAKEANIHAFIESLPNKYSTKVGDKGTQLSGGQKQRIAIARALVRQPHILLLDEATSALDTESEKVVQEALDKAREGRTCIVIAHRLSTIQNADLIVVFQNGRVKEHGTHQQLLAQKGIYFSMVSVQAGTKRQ
# Sequence of NAD(+) hydrolase SARM1 (Homo sapiens) (Q6SZW1 whole entry, looked up): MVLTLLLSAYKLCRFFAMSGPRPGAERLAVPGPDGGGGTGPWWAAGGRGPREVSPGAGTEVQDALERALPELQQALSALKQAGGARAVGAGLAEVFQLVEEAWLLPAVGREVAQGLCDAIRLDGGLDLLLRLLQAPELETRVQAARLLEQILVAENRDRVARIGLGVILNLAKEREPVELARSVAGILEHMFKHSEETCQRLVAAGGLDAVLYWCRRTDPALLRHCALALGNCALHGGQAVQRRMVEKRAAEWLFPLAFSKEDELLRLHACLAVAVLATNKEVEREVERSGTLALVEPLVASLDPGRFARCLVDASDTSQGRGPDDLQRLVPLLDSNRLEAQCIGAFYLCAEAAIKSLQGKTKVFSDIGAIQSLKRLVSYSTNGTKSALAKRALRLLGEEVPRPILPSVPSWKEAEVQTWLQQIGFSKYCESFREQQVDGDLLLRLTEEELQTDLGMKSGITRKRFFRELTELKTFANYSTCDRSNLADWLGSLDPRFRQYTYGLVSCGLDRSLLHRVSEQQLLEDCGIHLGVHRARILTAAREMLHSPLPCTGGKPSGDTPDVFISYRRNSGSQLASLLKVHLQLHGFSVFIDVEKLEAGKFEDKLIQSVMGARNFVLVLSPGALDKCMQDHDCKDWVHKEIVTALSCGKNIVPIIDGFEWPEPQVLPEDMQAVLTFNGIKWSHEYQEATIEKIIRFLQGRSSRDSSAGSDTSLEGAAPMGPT
smiles,measurement,setting,value
CC(C)CCCC1(C)C=Cc2c(O)c3c(c(CCC(C)C)c2O1)OC12C(CC4CC1C(C)(C)OC2(CCC(C)C(=O)O)C4O)C3=O (configuration not stated),inhibition,[1],0.442% (inactive)
same,red/green cell ratio (normalised),[2],0.9 (inactive)
same,normalised cell number,[2]; [18],0.98
same,normalised cell number,[2]; [19],0.88
same,activity remaining,[3],98% (inactive)
same,luciferase signal,[4],76 AU (inactive)
COc1cc2c(cc1OC)[C@@H]1C(=O)c3ccc4oc(C(C)C)cc4c3O[C@@H]1CO2,inhibition,[1],4.17% (inactive)
same,red/green cell ratio (normalised),[2],0.79 (inactive)
same,normalised cell number,[2]; [18],1.25
same,normalised cell number,[2]; [19],0.98
same,activity remaining,[3],104% (inactive)
same,luciferase signal,[4],76 AU (inactive)
COc1cc2c(cc1OC)[C@@H]1C(=O)c3ccc(OC)c(CC=C(C)C)c3O[C@@H]1CO2,inhibition,[1],18.8% (inactive)
same,red/green cell ratio (normalised),[2],0.91 (inactive)
same,normalised cell number,[2]; [18],0.87
same,normalised cell number,[2]; [19],0.8
same,activity remaining,[3],109% (inactive)
same,luciferase signal,[4],68 AU (inactive)
Cc1[nH]c2ccccc2c1CN(C)C,inhibition,[1],-5.39% (inactive)
same,red/green cell ratio (normalised),[2],0.92 (inactive)
same,normalised cell number,[2]; [18],0.99
same,normalised cell number,[2]; [19],0.91
same,activity remaining,[3],101% (inactive)
same,luciferase signal,[4],44 AU (inactive)
CC1=CCCC2C1(C)CCC(C)C2(C)CC/C(C)=C/C[n+]1cn(C)c2c(N)ncnc21 (configuration not stated),inhibition,[1],12% (inactive)
same,red/green cell ratio (normalised),[2],0.92 (inactive)
same,normalised cell number,[2]; [18],0.97
same,normalised cell number,[2]; [19],0.89
same,activity remaining,[3],115% (inactive)
same,luciferase signal,[4],64 AU (inactive)
C/C=C/c1ccc2c(c1)OCO2,inhibition,[1],-4.44% (inactive)
same,red/green cell ratio (normalised),[2],0.96 (inactive)
same,normalised cell number,[2]; [18],1.11
same,normalised cell number,[2]; [19],1.06
same,activity remaining,[3],80.6% (inactive)
same,luciferase signal,[4],296 AU (active)
O=c1cccc2n1CC1CC2CN2CCCC[C@@H]12 (some centres not stated),inhibition,[1],1.69% (inactive)
same,red/green cell ratio (normalised),[2]; [20],1.02 (inactive)
same,normalised cell number,[2]; [18],0.92
same,normalised cell number,[2]; [19],0.94
same,activity remaining,[3],116% (inactive)
same,luciferase signal,[4],56 AU (inactive)
COc1cc([C@@H]2c3cc4c(c(O)c3C[C@H]3COC(=O)[C@@H]32)OCO4)cc(OC)c1OC,inhibition,[1],-17.8% (inactive)
same,red/green cell ratio (normalised),[2],0.83 (inactive)
same,normalised cell number,[2]; [18],0.2
same,normalised cell number,[2]; [19],0.16
same,activity remaining,[3],116% (inactive)
same,luciferase signal,[4],16 AU (inactive)
NCC(=O)c1ccccc1,inhibition,[1],-6.79% (inactive)
same,red/green cell ratio (normalised),[2],0.98 (inactive)
same,normalised cell number,[2]; [18],1.03
same,normalised cell number,[2]; [19],1.02
same,activity remaining,[3],114% (inactive)
same,luciferase signal,[4],56 AU (inactive)
CC[C@@]1(O)C[C@H](O)c2c(cc3c(c2O)C(=O)c2c(O)ccc(O)c2C3=O)[C@H]1C(=O)OC,inhibition,[1],10.8% (inactive)
same,red/green cell ratio (normalised),[2],0.85 (inactive)
same,normalised cell number,[2]; [18],0.96
same,normalised cell number,[2]; [19],0.82
same,activity remaining,[3],112% (inactive)
same,luciferase signal,[4],52 AU (inactive)
CC(C)=CCCC1(C)C=Cc2c(O)c3c(c(CC=C(C)C)c2O1)OC12C(CC4CC1C(C)(C)OC2(C/C=C(/C)C(=O)O)C4O)C3=O (configuration not stated),inhibition,[1],-6.13% (inactive)
same,red/green cell ratio (normalised),[2],1.11 (inactive)
same,normalised cell number,[2]; [18],0.96
same,normalised cell number,[2]; [19],1.07
same,activity remaining,[3],119% (inactive)
same,luciferase signal,[4],96 AU (inactive)
COc1ccc(C(=O)O)cc1OC,inhibition,[1],7.84% (inactive)
same,red/green cell ratio (normalised),[2],0.77 (inactive)
same,normalised cell number,[2]; [18],1.22
same,normalised cell number,[2]; [19],0.94
same,activity remaining,[3],78.5% (inactive)
same,luciferase signal,[4],40 AU (inactive)
COc1ccc2c(c1OC)C(=O)O[C@@H]2[C@H]1c2cc3c(cc2CCN1C)OCO3,fluorescence slope change,[5],159% (active)
same,survival,[6],7.17 (inactive)
same,parasite load remaining,[7],124% (inactive) and 81.5% (inactive) and 40.1% (inactive)
same,viability,[7],101% and 75.4% and 98.1%
same,inhibition,[1],6.9% (inactive)
same,red/green cell ratio (normalised),[2],1.06 (inactive)
same,normalised cell number,[2]; [18],1.07
same,normalised cell number,[2]; [19],1.13
same,fold change,[8]; stronger effect = lower value,0.884 (inactive)
same,fold change,"[8]; stronger effect = lower value, cell number ratio, induced over uninduced",0.838 (inactive)
same,fold change,[8]; [21],1.51 and 2.25
same,cell count,[8]; [22],8490 and 11200
same,cell count,[8]; [23],10100 and 12700
same,remaining NAD,[9],10 nM (inactive)
same,luciferase signal,[4],84 AU (inactive)
c1ccc2c(c1)[nH]c1cnccc12,fluorescence slope change,[5],73% (active)
same,inhibition,[1],1.67% (inactive)
same,red/green cell ratio (normalised),[2],1 (inactive)
same,normalised cell number,[2]; [18],0.91
same,normalised cell number,[2]; [19],0.91
same,activity remaining,[3],105% (inactive)
same,luciferase signal,[4],44 AU (inactive)
COC(=O)COc1ccc(Cl)cc1Cl,inhibition,[1],-25.1% (inactive)
same,activity remaining,[3],109% (inactive)
OC[C@@H]1CCCN2CCCC[C@H]12,parasite load remaining,[7],133% (inactive)
same,viability,[7],91.1%
same,inhibition,[1],-5.58% (inactive)
same,red/green cell ratio (normalised),[2],0.92 (inactive)
same,normalised cell number,[2]; [18],0.97
same,normalised cell number,[2]; [19],0.89
same,activity remaining,[3],109% (inactive)
same,luciferase signal,[4],48 AU (inactive)
CC(C)N(C(=O)SCC(Cl)=C(Cl)Cl)C(C)C,inhibition,[1],4.75% (inactive)
same,activity remaining,[3],102% (inactive)
CNC(=O)Oc1ccccc1OC(C)C,inhibition,[1],-1.91% (inactive)
same,red/green cell ratio (normalised),[2],1 (inactive)
same,normalised cell number,[2]; [18],1.06
same,normalised cell number,[2]; [19],1.05
same,fold change,[8]; stronger effect = lower value,0.96 (inactive)
same,fold change,[8]; [21],0.908
same,cell count,[8]; [22],8560
same,cell count,[8]; [23],8930
same,remaining NAD,[9],10 nM (inactive)
same,luciferase signal,[4],88 AU (inactive)
C=C(C)[C@@H]1[C@H]2OC(=O)[C@@H]1[C@]1(O)C[C@H]3O[C@]34C(=O)O[C@H]2[C@]14C,inhibition,[10],-31.3%
same,score,[11],1.33
same,rescue above control,[12],6.9
same,cytochrome c release ratio,[13],0.8
same,inhibition of aggregation,[14],48.7%
same,glutamate uptake change,[15],1.09%
same,inclusion score,[16],2
same,aggregation suppression score,[17],1.46
same,inhibition,[1],2.77% (inactive)
same,red/green cell ratio (normalised),[2],1.08 (inactive)
same,normalised cell number,[2]; [18],0.99
same,normalised cell number,[2]; [19],1.06
same,luciferase signal,[4],76 AU (inactive)
CNc1ccccc1C(=O)O,inhibition,[1],18.3% (inactive)
same,red/green cell ratio (normalised),[2],0.85 (inactive)
same,normalised cell number,[2]; [18],1.13
same,normalised cell number,[2]; [19],0.95
same,luciferase signal,[4],76 AU (inactive)
O=C(O)CF,inhibition,[1],10.5% (inactive)
same,red/green cell ratio (normalised),[2]; [20],0.92 (inactive)
same,normalised cell number,[2]; [18],1.09
same,normalised cell number,[2]; [19],1
same,luciferase signal,[4],80 AU (inactive)
CC(C)(O)[C@@H]1[C@H]2OC(=O)[C@@H]1[C@]1(O)C[C@H]3O[C@]34C(=O)O[C@H]2[C@]14C,inhibition,[10],-16.4%
same,score,[11],1.49
same,rescue above control,[12],8.41
same,cytochrome c release ratio,[13],0.87
same,inhibition of aggregation,[14],51%
same,glutamate uptake change,[15],14.8%
same,inclusion score,[16],2
same,aggregation suppression score,[17],1.53
same,parasite load remaining,[7],79% (inactive)
same,viability,[7],91.4%
same,inhibition,[1],6.64% (inactive)
same,red/green cell ratio (normalised),[2],0.89 (inactive)
same,normalised cell number,[2]; [18],1.1
same,normalised cell number,[2]; [19],0.99
same,activity remaining,[3],107% (inactive)
same,luciferase signal,[4],84 AU (inactive)
COc1cccc2c1cc([N+](=O)[O-])c1c(C(=O)O)cc3c(c12)OCO3,inhibition,[1],-5.9% (inactive)
same,activity remaining,[3],103% (inactive)
same,fold change,[8]; stronger effect = lower value,1.04 (inactive)
same,fold change,[8]; [21],1.14
same,cell count,[8]; [22],4170
same,cell count,[8]; [23],4020
same,luciferase signal,[4],36 AU (inactive)

# — PubChem BioAssay
